Screens: PubChem BioAssay, National Center for Advancing Translational Sciences (NCATS)
Hits are enriched below; roughly 19% of the tested compounds scored in any of these assays.
IL1B secr inh – qHTS for Inhibitors of Inflammasome Signaling: IL-1-beta AlphaLISA Primary Screen | THP-1 LPS/ATP IL-1B secretion, AlphaLISA, 16 h; active compounds read low | activity change, % at 57.5 µM | 4.7% of 360,000 active | AID 743279, 2014; in the data active = activity change below about -50%; inconclusive = mostly about -30% to -49%
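THP-1 cells pretreated 1 hr with compounds (up to 57.5 uM final), then stimulated with LPS (250 ng/mL final) plus ATP (1.25 mM final); secreted IL-1B measured by AlphaLISA after 16 hr, decreased signal indicating inhibition.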
TDP1 cell noCPT – qHTS for Inhibitors of human tyrosyl-DNA phosphodiesterase 1 (TDP1): qHTS in cells in absence of CPT; DT40 Tdp1-/- hTDP1 cells, no CPT, ATP luminescence, 48 h; Potency, µM (titrated, usually from 46.2 µM), actives largely listed as inhibitors; 15% of 420,000 active; AID 686978, 2013; note: nearly all actives have a fitted effect of over 55% in size
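Luminescent ATP content (CellTiter-Glo) served as the growth readout. Knockout chicken DT40 cells expressing human TDP1 were exposed to compounds without camptothecin for a minimum 48 hr at 37 °C.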
S-ASM inh – Inhibitors of Secretory Acid Sphingomyelinase (S-ASM): qHTS; Sphingomyelin phosphodiesterase (Homo sapiens), P17405; placental ASM, HMU-PC fluorogenic substrate, 60 min; Potency, µM (doses to about 57.5 µM), most hits filed as inhibitors; 0.006% of 340,000 active; AID 504937, 2011
Target sequence (P17405 47-631 limits assumed): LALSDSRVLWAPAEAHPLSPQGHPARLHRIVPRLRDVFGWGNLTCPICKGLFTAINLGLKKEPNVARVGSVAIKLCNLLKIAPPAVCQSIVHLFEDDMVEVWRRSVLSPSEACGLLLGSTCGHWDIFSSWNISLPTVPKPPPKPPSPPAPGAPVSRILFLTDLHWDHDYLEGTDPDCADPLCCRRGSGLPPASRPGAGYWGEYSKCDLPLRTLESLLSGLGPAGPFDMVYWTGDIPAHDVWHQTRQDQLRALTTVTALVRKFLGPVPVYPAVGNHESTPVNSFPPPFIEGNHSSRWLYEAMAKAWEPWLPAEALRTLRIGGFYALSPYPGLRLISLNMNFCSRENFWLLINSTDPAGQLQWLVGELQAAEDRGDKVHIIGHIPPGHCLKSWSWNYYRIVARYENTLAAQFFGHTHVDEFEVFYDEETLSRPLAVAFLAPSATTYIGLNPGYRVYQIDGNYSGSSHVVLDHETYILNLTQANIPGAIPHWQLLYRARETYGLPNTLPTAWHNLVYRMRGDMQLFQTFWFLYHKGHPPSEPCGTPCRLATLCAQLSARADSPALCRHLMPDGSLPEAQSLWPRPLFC
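HMU-PC0 cleavage (9 uM final) by human placental ASM, 60 min at 37 °C following 10 min compound exposure at RT; stopped at pH 10, fluorescence Ex 386/Em 447 nm.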
DT40 TDP1 CPT – qHTS for Inhibitors of human tyrosyl-DNA phosphodiesterase 1 (TDP1): qHTS in cells in presence of CPT; chicken DT40 Tdp1-/-;hTDP1 cells + 20 nM CPT, ATP luminescence, 48 h; Potency, µM (highest dose often 46.2 µM), usual class: inhibitors; 12% of 420,000 active; AID 686979, 2013; note: nearly all actives have a fitted effect of over 55% in size
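Chicken DT40 Tdp1-/- cells stably complemented with human TDP1 were seeded at 400 cells/well in medium containing 20 nM camptothecin, exposed to pin-transferred compounds, and grown at 37 °C for at least 48 hr. Viability was read as ATP luminescence.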
TGFb SMAD3 inh – qHTS for Inhibitors of TGF-b; 1.2% of 410,000 active; Potency, µM (series often up to 46.1 µM), actives largely listed as inhibitors; HepG2 CAGA-GFP TGF-b/SMAD3 reporter, GFP fluorescence, 18 h; TGF-beta stimulated, 500 pg/mL final; note: nearly all actives have a fitted effect of over 65% in size
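Using HEPG2 CAGA-GFP reporter cells at 1000 cells/well, we pinned test compounds, stimulated with recombinant TGF-beta (500 pg/mL final) and measured total well GFP after 18 h.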
HepG2 viability – qHTS for Inhibitors of TGF-b: Cytotox Counterscreen | AID 588856, 2011 | 0.76% of 410,000 active | Potency, µM (series often up to 46.1 µM), actives largely listed as cytotoxic | HepG2 CAGA-GFP viability, ATP luminescence, 18 h
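HepG2 CAGA-GFP cells (1000/well, DMEM with 1% FBS) received compound, then TGF-beta at 500 pg/mL final, and were incubated 18 hours at 37 degrees C. Viability was read by CellTiter-Glo luminescence. Media-only wells were set as complete cell-killing and DMSO as no toxicity.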
Each line names hits and unclear results; the compound was inactive in the other large screens. Unless noted, calls come from the whole dose curve; as a rule, active = well fitted curve in the direction sought with a large enough effect; inconclusive = small, poorly fitted or top-dose-only effect, or another doubt; inactive = no such curve, though single readings can be large; an effect the other way counts as inactive or inconclusive.

Cc1cc(C(=O)NCc2nnc3n2CCN(Cc2ccc(F)cc2F)CC3)c(C)o1	none (no result: IL1B secr inh, S-ASM inh, TGFb SMAD3 inh, HepG2 viability)
COc1ccc(NC(=O)c2cc(C3CCCCN3C(=O)C3CC3)on2)c(C)c1 (stereo not given)	DT40 TDP1 CPT inconclusive (no result: S-ASM inh)
O=C(Nc1ccccc1)c1cc(C2CCCCN2C(=O)c2cccs2)on1 (stereo not given)	TDP1 cell noCPT 18µM, DT40 TDP1 CPT inconclusive (no result: S-ASM inh)
O=c1cc(N2CCN(c3ccc(F)cc3)CC2)[nH]c(=O)n1-c1cccc(Br)c1	TDP1 cell noCPT 18µM, DT40 TDP1 CPT 10µM (no result: IL1B secr inh, S-ASM inh)
COCCNC(=O)C1CCCN(Cc2ccccc2)CC1 (stereo not given)	IL1B secr inh inconclusive (no result: S-ASM inh)
Cn1c(=O)c2c(nc(CN3CCN(C(=O)c4ccco4)CC3)n2CCc2ccccc2)n(C)c1=O	TDP1 cell noCPT inconclusive
CC1CC(c2ccccc2)=Nc2ccccc2N1 (stereo not given)	TDP1 cell noCPT inconclusive, DT40 TDP1 CPT inconclusive
CC(Nc1nc(=S)nc(Nc2ccc(F)cc2)[nH]1)c1ccccc1 (stereo not given)	TDP1 cell noCPT inconclusive, DT40 TDP1 CPT 21µM
O=C(OCn1ncc(Cl)c(Cl)c1=O)c1ccccc1Cl	IL1B secr inh -97, TDP1 cell noCPT 4.6µM, DT40 TDP1 CPT 2.3µM
CCCn1nnnc1NCc1ccc(N(CC)CC)cc1	none
Cc1ccc2nc(NNC(=O)c3ccc(S(=O)(=O)N4CCc5ccccc5C4)cc3)sc2c1	TDP1 cell noCPT 5.17µM, DT40 TDP1 CPT 2.91µM, TGFb SMAD3 inh inconclusive
O=C(OCC(=O)c1ccc(Cl)s1)c1cncc(Br)c1	none
COc1ccc(N2C(S)=C(C#N)C(=O)NC23CCCCC3)cc1	TDP1 cell noCPT inconclusive
COc1ccc(N2C(=O)C(CN3CCCCC3)C2c2ccccc2)cc1 (stereo not given)	TDP1 cell noCPT 13µM, DT40 TDP1 CPT inconclusive
c1ccc(CCn2nnnc2C(c2cccnc2)N2CCN(c3ccccc3)CC2)cc1 (stereo not given)	TDP1 cell noCPT 11µM, DT40 TDP1 CPT 13µM
O=C(c1cccs1)N1C[C@@H](n2cc(-c3ccc(F)cc3)nn2)[C@H](O)C[C@@H]1c1ccc(Cl)cc1	TDP1 cell noCPT 23µM, DT40 TDP1 CPT 13µM (no result: S-ASM inh)
CCc1ccc(C(C(=O)NCc2ccccc2)N(C(=O)c2csnn2)C2CC2)cc1 (stereo not given)	TDP1 cell noCPT inconclusive
CC1(N=Cc2cc(Cl)ccc2O)COP(=O)(NC2CCCC2)OC1 (stereo not given)	none
COc1ccc(CC(=O)NCCc2sc(-c3ccc(Cl)cc3)nc2C)cc1OC	TDP1 cell noCPT 21µM, DT40 TDP1 CPT inconclusive, TGFb SMAD3 inh 7.9µM (no result: IL1B secr inh, S-ASM inh)
C=CC[C@@H](CC(=O)N[C@H](CO)Cc1ccccc1)C(=O)N[C@@H](COC(=O)[C@H](CC=C)CC(=O)OC(C)(C)C)Cc1ccccc1	TDP1 cell noCPT 23µM, DT40 TDP1 CPT 21µM
O=C(O)CCS(=O)(=O)c1nc(-c2cccs2)cc(C(F)(F)F)n1	TDP1 cell noCPT 15µM, DT40 TDP1 CPT 10µM, TGFb SMAD3 inh inconclusive
Cn1c(-c2ccc3ccccc3n2)[n+](C)c2ccccc21	TDP1 cell noCPT 3.7µM, DT40 TDP1 CPT 3.3µM, TGFb SMAD3 inh inconclusive
CCOC(=O)C1CCC(CN(Cc2c(Cl)cccc2Cl)S(=O)(=O)c2ccc(F)cc2)CC1 (stereo not given)	TDP1 cell noCPT inconclusive, DT40 TDP1 CPT inconclusive, TGFb SMAD3 inh inconclusive (no result: IL1B secr inh, S-ASM inh)
COc1ccc(CCNC(=O)c2c(C)oc3ncnc(N4CCOCC4)c23)c(OC)c1	none (no result: IL1B secr inh, S-ASM inh)
Cc1c(Cl)cccc1N/C(SCC(=O)N1CCCCCC1)=C(/C#N)c1nc2ccccc2s1	IL1B secr inh -94, TDP1 cell noCPT 12µM, DT40 TDP1 CPT 12µM
c1ccc(NNC2=NCCCCC2)cc1	none
CC(C)(C)NC1=NCCNC(c2ccccc2)=C1	TDP1 cell noCPT inconclusive, TGFb SMAD3 inh inconclusive (no result: S-ASM inh)
COc1ccc2c(c1)[C@H]1[C@H](CO2)[C@H](c2ccccc2)[C@]2(C)C(=O)N(CC3CCCO3)CC(=O)N12 (stereo not given in full)	TDP1 cell noCPT inconclusive, DT40 TDP1 CPT inconclusive
COC(=O)c1ccc2nc(-c3ccc(Cl)cc3)c(Cc3ccccc3OC)n2c1	none (no result: S-ASM inh)
